TMEM16A inh = blocks the mouse calcium-activated chloride channel TMEM16A | normalized B-score (activity score, 25-100; higher = stronger inhibition) at 10 µM | 1.2% of 310,000 active | Q8BHY3 | HEK293 TMEM16A/YFP iodide influx fluorescence, ionomycin;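 active means ratio plate-corrected score three or more library SD toward inhibition, starting fluorescence score within five deviations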;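 further: score derived from kinetic fluorescence span divided by baseline fluorescence per well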
MEKK3 PB1 HTS = MEKK3-MEK5 PB1 interaction, increase or decrease. Q99759. bead-based flow cytometry, Alexa488-MEK5 binding to MEKK3; actives lie on both sides; 0 = blocked by unlabeled MEK5, 100 = vehicle. binding response (% of control), % at 10 µM. 1.4% of 290,000 active. AID 1529;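 active means binding response more than 3 SD above or below the average of its plate-row segment, actives on both sides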;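 further: Alexa488 bead fluorescence after subtracting the streptavidin-only scavenger bead signal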
MEKK2 mut-MEK5 = signal of MEK5 binding to mutant human MEKK2 PB1 domain. percent response, % at 10 µM. 0.35% of 290,000 active. bead flow cytometry, Alexa488-MEK5 binding to MEKK2 mutant; in the data active means percent response above about 24%, passing the limit was not always enough
NTR1 ag = agonists of human neurotensin receptor NTR1. AID 493036. 0.17% of 330,000 active. activation, % at 20 µM. NTR1-U2OS beta-arrestin-GFP spot imaging, agonist mode. P30989;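 active means activation at or above 40% of the spot to cytoplasm intensity ratio, with at least 20 cells analyzed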
Target sequence (P30989 whole entry, looked up): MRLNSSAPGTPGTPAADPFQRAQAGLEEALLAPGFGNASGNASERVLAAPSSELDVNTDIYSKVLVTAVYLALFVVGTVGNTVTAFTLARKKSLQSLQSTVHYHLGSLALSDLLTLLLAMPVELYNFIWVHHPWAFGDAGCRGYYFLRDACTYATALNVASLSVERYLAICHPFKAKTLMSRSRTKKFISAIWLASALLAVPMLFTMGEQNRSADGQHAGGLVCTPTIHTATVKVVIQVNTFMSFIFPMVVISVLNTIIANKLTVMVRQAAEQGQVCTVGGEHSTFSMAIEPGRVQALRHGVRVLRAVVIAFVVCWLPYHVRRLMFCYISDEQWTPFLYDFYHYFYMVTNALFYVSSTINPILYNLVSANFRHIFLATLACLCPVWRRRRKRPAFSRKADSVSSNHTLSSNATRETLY
ANO1 activ = mouse TMEM16A channel activation, primary screen; Q8BHY3; HEK293 TMEM16A/YFP-H148Q/I152L, iodide quench fluorescence; stronger effect = lower value; B-score at 10 µM; 0.3% of 340,000 active;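 active means fluorescence-ratio B-score plate-corrected deviation score at least 3 library SD below zero, with starting fluorescence score within 5 deviations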;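 further: channel opened by trigger with iodide after compound preincubation; score built on the fluorescence ratio of max minus min over baseline; more negative score means more quench and so TMEM16A activation or potentiation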
MEKK2wt PB1 HTS = raises or lowers MEK5 binding to wildtype human MEKK2 PB1 domain | AID 1531 | Q9Y2U5 | binding response (% of control), % at 10 µM | bead flow cytometry, Alexa488-MEK5 binding to MEKK2 WT; actives lie on both sides | 1.1% of 290,000 active; in the data active means binding response below about 67% or above about 130%
MEKK2wt confirm = raises or lowers MEK5 binding to wildtype human MEKK2, retest. 2.4% of 5,900 active. AID 1892. bead flow cytometry, Alexa488-MEK5 binding to MEKK2 WT; actives lie on both sides. binding response (% of control), % at 10 µM. shares compounds with MEKK3 PB1 HTS; in the data active means binding response below about 16% or above about 210%; inactive means in between
MEKK2mut-MEK5 = signal of MEK5 binding to mutant human MEKK2, retest; shares compounds with MEKK3 PB1 HTS; bead flow cytometry, Alexa488-MEK5 binding to MEKK2 mutant; percent response, % at 10 µM; 2% of 5,900 active; AID 1893; in the data active means percent response mostly above about 71%, no sharp cut-off; inactive means mostly below about 38%;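 further: higher means compound restores mutant binding toward wildtype level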
MEKK3-MEK5 inh = MEKK3-MEK5 PB1 inhibition, single concentration confirmation; shares compounds with MEKK3 PB1 HTS; bead flow cytometry, Alexa488-MEK5 binding to MEKK3; stronger effect = lower value; binding response (% of control), % at 10 µM; 1.8% of 5,900 active;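 active means binding response below 72% of control, or above a set upper limit, though filed actives all read lower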
A number is an active result; . = inactive; / = no result shown; [ ] = another dose, or the depositor's remark. In the library only some 3.4% were active in any assay of this set; here they are far more common.

SMILES | TMEM16A inh | MEKK3 PB1 HTS | MEKK2 mut-MEK5 | NTR1 ag | ANO1 activ | MEKK2wt PB1 HTS | MEKK2wt confirm | MEKK2mut-MEK5 | MEKK3-MEK5 inh
O=C(Nc1ccccc1N1CCOCC1)c1cccc(S(=O)(=O)N2CCOCC2)c1 | / | / | / | . | . | / | / | / | /
CCCOC(=O)c1ccc(Oc2cn[nH]c2-c2ccc(OCC)cc2O)cc1 | . | . | . | . | . | . | / | / | /
COc1ccc(-c2csc(N(CCCN(C)C)C(=O)c3ccc(C(C)(C)C)cc3)n2)cc1 | . | . | 26 | . | . | 162 | . | . | .
CC(=O)Nc1ccc(OCC(O)Cn2c3ccccc3c3ccccc32)cc1 (stereo unspecified) | . | 176 | . | . | . | . | -6.0[inhibitor] | . | .
O=C(O)Cn1c2ccccc2c2ccccc21 | . | . | . | . | . | . | / | / | /
CC(C)Cc1ccc(CN2CCC(n3nccc3NC(=O)C3CCCC3)CC2)cc1 | . | . | . | . | . | . | / | / | /
C#CCOCCOCCOCCNc1nc(N2CCOCC2)nc(N2CCN(C(=O)[C@H](CCCCN)n3cc(CCCC)nn3)CC2)n1 | / | / | / | / | . | / | / | / | /
c1ccc(-n2nnnc2Oc2cccc3cccnc23)cc1 | . | 0.0[inhibitor] | . | . | . | -8.0[inhibitor] | . | . | .
O=C(O)CCC(=O)N1CCN(c2cccc(Cl)c2)CC1 | . | . | . | . | . | . | / | / | /
Cc1csc(NC(=O)c2sc3nc(-c4cccs4)ccc3c2N)n1 | . | . | . | . | / | 66.0[inhibitor] | . | . | .
CC(=O)N1c2c(cc(Br)cc2S(=O)(=O)NCc2cccnc2)CC1C (stereo unspecified) | . | . | . | . | . | . | / | / | /
COc1ccc(/C=N/NC(=O)c2ccn[nH]2)cc1COc1ccc([N+](=O)[O-])c(C)c1 | . | . | . | . | . | . | / | / | /
O=C(CSc1nnc(Cn2nnc3ccccc32)o1)Nc1cccc(Cl)c1 | . | . | . | . | . | . | / | / | /
CC(C)c1ccccc1NC(=S)NC1CCN(Cc2ccccc2)CC1 | . | . | . | . | . | 138 | . | . | .
COc1ccccc1CCC(=O)Nc1ccc(OC)c(S(=O)(=O)N2CCCCC2)c1 | / | / | / | . | . | / | / | / | /
O=C(Nc1cc(S(=O)(=O)N2CCOCC2)ccc1N1CCOCC1)c1cccs1 | / | / | / | . | . | / | / | / | /
O=C(Nc1nn[nH]n1)c1cc(-c2ccc(Cl)c(Cl)c2Cl)nc2ccccc12 | . | . | . | . | . | 139.0 | . | . | .
C/C(=N\NC(=O)Cn1nc(C)c([N+](=O)[O-])c1C)c1ccc(Cl)s1 | . | 128 | . | . | . | . | . | . | .
O=C(Nc1nc(-c2ccc(S(=O)(=O)N3CCOCC3)cc2)cs1)c1ccccc1 | . | / | / | . | . | / | / | / | /
CC(C)C[C@H]1CN=C(Nc2ccccc2)N1CCc1ccc(F)cc1 | . | / | / | . | . | / | / | / | /
C=CCc1c(C)nc2c(OC)cccc2c1Cl | . | 131 | . | . | . | . | . | . | .
COc1cccc(NC(=O)COc2ccc(Br)c(C)c2)c1 | . | . | . | . | . | . | / | / | /
COCCCNC(=O)c1ccc(Cn2c(=O)c3ccccc3n(Cc3ccc(C)cc3)c2=O)cc1 | . | 125 | . | . | . | . | . | . | .
O=C1COc2ccc(C(=O)CSc3nc4ccccc4c(=O)n3-c3ccc(Cl)c(Cl)c3)cc2N1 | . | 136 | . | . | . | . | . | . | .
O=C(CCC1CCCCC1)NCCN1C2=NC[C@H](Cc3ccccc3)N2C[C@H]1Cc1ccc(O)cc1 | . | . | . | . | . | 163 | . | 89 | .
SMILES | TMEM16A inh | MEKK3 PB1 HTS | MEKK2 mut-MEK5 | NTR1 ag | ANO1 activ | MEKK2wt PB1 HTS | MEKK2wt confirm | MEKK2mut-MEK5 | MEKK3-MEK5 inh
O=c1cc(CSc2ccccc2)nc(-c2ccncc2)[nH]1 | . | 46[inhibitor] | . | . | . | . | . | . | .
CCc1ccc(NC(=O)CSC2=C(C#N)C(c3ccc4c(c3)OCO4)CC(=O)N2)cc1 (stereo unspecified) | . | . | . | . | . | . | / | / | /
CCCC1=C(C(=O)OCC)C(c2ccc(OC)c(C)c2OC)C(C#N)=C(N)O1 (stereo unspecified) | . | . | . | . | . | . | / | / | /
Cn1cc(CCNCc2cn[nH]c2-c2ccc(-c3ccccc3)cc2)cn1 | . | . | . | . | . | . | / | / | /
CCCCNC(=O)c1cccc(C(=O)NCCCC)c1 | . | . | . | . | . | . | / | / | /
N#CCc1nc2n(n1)Cc1ccccc1-2 | . | 124.0 | / | . | . | 136.0 | . | . | .
CN(C#N)c1nc(Cl)nc(Nc2cccc(Cl)c2)n1 | . | 144 | . | . | . | . | . | . | .
Nc1c(N(CCO)C(=O)/C=C/c2ccco2)c(=O)[nH]c(=O)n1Cc1ccccc1 | . | 50[inhibitor] | . | . | . | . | . | . | .
N#C/C(=N/Nc1ccc([N+](=O)[O-])cc1)C(=N)N1CCCCC1 | / | . | . | / | . | . | / | / | /
CCCN(CC(=O)Nc1ccccc1Br)CC(=O)Nc1ccc(F)c(F)c1F | . | . | . | . | . | . | / | / | /
O=C(O)C1C2C=CC(O2)C1C(=O)NCCC1=CCCCC1 (stereo unspecified) | . | 1.0[inhibitor] | . | . | . | 1.0[inhibitor] | . | . | .
S=C(NCCN1CCOCC1)N/N=C/c1c2ccccc2cc2ccccc12 | . | 1.0[inhibitor] | . | . | . | -2.0[inhibitor] | . | . | .
COc1cc(CC(=O)OCC(=O)Nc2ccc3c(c2)OCO3)cc(OC)c1OC | . | . | . | . | . | . | / | / | /
O=C(Nc1ccc(Br)cc1)c1cnc[nH]1 | . | . | . | . | . | . | / | / | /
CC(=O)Nc1ccc(NC(=O)c2c(-c3ccccc3Cl)noc2C)c(C)c1 | . | . | . | . | . | . | / | / | /
CN(C)CCN(C(=O)c1ccc2c(c1)CCCC2)c1nc2cc3c(cc2s1)OCCO3 | . | . | . | . | . | . | / | / | /
O=C1NC2(CCCCCC2)N=C1c1ccc(Br)cc1 | . | . | . | . | . | . | / | / | /
O=C(/C=C/c1ccccc1Cl)Nc1ccc(-c2nnc3n2CCCCC3)cc1 | . | 137 | . | . | . | . | . | . | .
Cc1cc(N)ccc1N1CCCC1 | . | 71[inhibitor] | . | . | . | . | . | . | .
O=C(CSc1ncnc2scc(-c3ccccc3)c12)N1CCN(c2ccccc2F)CC1 | . | . | . | / | . | . | / | / | /

Source: PubChem BioAssay (several laboratories)
